Most compounds without a hit are left out; they make up all but 4.8% or so of the library.
SMARCA2 act: increases SMARCA2 function in MMTV reporter cells. MG213 cells, MMTV-luciferase reporter, dexamethasone, overnight. 370,000 compounds, 1% hits. AID 652017. activation, % at 9.1 µM; in the data active = activation above about 7.8%
ssDAF-12 act: S. stercoralis DAF-12 activation, primary screen; 370,000 compounds, 1% hits; activation, % at 6.8 µM; HEK293 ssDAF-12/GRIP1 lit1-tk-luc reporter, luminescence; % of 3 µM dafachronic acid response; AID 652126;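 active = activation above the mean over all tested compounds plus 3 SD, cut at about 0.9% in these data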
DAX1 inh-1: DAX1 (NR0B1) inhibition, primary screen; HEK293T StAR-luciferase reporter, SF-1/DAX-1 repression relief; inhibition, % at 6.8 µM; 370,000 compounds, 1.1% hits; AID 652010;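 active = inhibition above the mean over all tested compounds plus 3 SD, cut at about 3.6% in these data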;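 also: higher inhibition means more luminescence from relief of DAX-1 repression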
hgDAF-12 ag: hgDAF-12 agonism, primary luciferase screen; activation, % at 6.8 µM; HEK293 GAL4-hgDAF12 UAS-luciferase reporter, agonist luminescence; normalized to butyrate control; 370,000 compounds, 1.8% hits;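 active = activation above a cutoff set at the mean of all screened compounds plus 3 SD, cut at about 10% in these data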
hcDAF12 agonist: activates DAF-12 receptor from parasite H. contortus | HEK293 hcDAF-12 lit1-tk-luc reporter, luminescence; 0% DMSO, 100% Δ7-dafachronic acid | activation, % at 6.8 µM | 370,000 compounds, 1.4% hits | AID 652067;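 active = activation above the mean of all tested compounds plus 3 SD, cut at about 5.5% in these data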
DAX1 inh-2: inhibitors of human orphan nuclear receptor DAX1 (NR0B1). HEK293 Gal4-DAX1 luciferase reporter, luminescence. inhibition, % at 6.75 µM. 340,000 compounds, 0.99% hits;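 active = inhibition above the mean over all tested compounds plus 3 SD, cut at about 4.2% in these data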;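 also: inhibition shows as a rise in luminescence from relieved DAX1 repression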
Target sequence (P51843 207-470 limits assumed): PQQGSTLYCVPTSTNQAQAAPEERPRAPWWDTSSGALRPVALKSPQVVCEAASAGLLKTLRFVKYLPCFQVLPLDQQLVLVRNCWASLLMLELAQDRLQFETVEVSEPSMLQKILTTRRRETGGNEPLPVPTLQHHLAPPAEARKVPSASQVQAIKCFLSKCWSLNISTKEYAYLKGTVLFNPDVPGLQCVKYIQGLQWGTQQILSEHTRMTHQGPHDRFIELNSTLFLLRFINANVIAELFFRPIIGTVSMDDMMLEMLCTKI
DAX1 conf: confirmation of human DAX1 (NR0B1) inhibitors; shares compounds with DAX1 inh-1; HEK293T StAR-promoter luciferase reporter, SF-1/DAX-1 repression; inhibition, % at 6.8 µM; 2,400 compounds, 87% hits;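 active = inhibition above the average of every tested compound plus 3 SD, cut at about 3.8% in these data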;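 also: active compounds raise luminescence by relieving repression of the StAR reporter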
SF1 mutant ctr: counter-screen for DAX1 inhibitors: nonselective inhibitors with SF-1 AF2 mutant; 2,400 compounds, 78% hits; AID 652136; inhibition, % at 6.8 µM; shares compounds with DAX1 inh-1; HEK293 StAR-luciferase, luminescence;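 active = inhibition above the mean of all tested compounds plus 3 SD, cut at about 3% in these data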
Hits are given with their value.

`COc1cccc(-n2c(Cc3cc(=O)[nH]c(=O)[nH]3)nnc2SCC(=O)NC2CCCCC2)c1` gave SMARCA2 act inactive, ssDAF-12 act inactive, DAX1 inh-1 inactive, hgDAF-12 ag inactive, hcDAF12 agonist inactive and DAX1 inh-2 inactive.
`O=C(O)c1cc(/C=C/c2ccc(N3CCOCC3)cc2)nc2ccccc12` gave SMARCA2 act inactive, ssDAF-12 act inactive, DAX1 inh-1 5.5, hgDAF-12 ag inactive, hcDAF12 agonist inactive, DAX1 inh-2 inactive, DAX1 conf 7.2 and SF1 mutant ctr inactive.
For O=C(CC1SC(N2CCCCC2)=NC1=O)Nc1cccc(C(=O)Nc2ncccc2O)c1 (stereo not drawn) the results were SMARCA2 act inactive, ssDAF-12 act inactive, DAX1 inh-1 7.9, hgDAF-12 ag 11, hcDAF12 agonist inactive, DAX1 inh-2 inactive, DAX1 conf 9.7 and SF1 mutant ctr 9.1.
COc1cccc(C(NC(C)=O)c2nc(-c3ccc(F)cc3OC)cs2)c1 (stereo not drawn) was read as SMARCA2 act inactive, ssDAF-12 act inactive, DAX1 inh-1 5.8, hgDAF-12 ag inactive, hcDAF12 agonist inactive, DAX1 conf 6.6 and SF1 mutant ctr 3.3.
For O=c1oc(Nc2cccc(Cl)c2)nc2ccccc12 the results were SMARCA2 act inactive, ssDAF-12 act inactive, DAX1 inh-1 5.4, hgDAF-12 ag inactive, hcDAF12 agonist inactive, DAX1 inh-2 inactive, DAX1 conf 10.4 and SF1 mutant ctr 4.8.
Cc1nn(CCC(=O)NNC(=O)Nc2ccc(Cl)cc2)c(C)c1[N+](=O)[O-] was read as SMARCA2 act inactive, ssDAF-12 act inactive, DAX1 inh-1 inactive, hgDAF-12 ag inactive and hcDAF12 agonist inactive.
Screening CC(C)(C)c1cc(NC(=O)c2cccs2)no1 returned SMARCA2 act inactive, ssDAF-12 act inactive, DAX1 inh-1 11, hgDAF-12 ag 11, hcDAF12 agonist inactive, DAX1 inh-2 inactive, DAX1 conf 12 and SF1 mutant ctr 7.2.
Screening O=C(Nc1ncc([N+](=O)[O-])s1)c1ccco1 returned SMARCA2 act inactive, ssDAF-12 act inactive, DAX1 inh-1 6.5, hgDAF-12 ag inactive, hcDAF12 agonist inactive, DAX1 inh-2 inactive, DAX1 conf 5.7 and SF1 mutant ctr 6.2.
C[C@H]1CN(C(=O)OC(C)(C)C)CCN1c1ccc(N2CC[C@@H](O)C2)c(C#N)c1 was read as SMARCA2 act inactive, ssDAF-12 act inactive, DAX1 inh-1 inactive, hgDAF-12 ag inactive and hcDAF12 agonist inactive.
`Cc1ccnc(NC(=O)c2ccc(OCC3CCCO3)cc2)c1` (stereo not drawn) gave SMARCA2 act inactive, ssDAF-12 act inactive, DAX1 inh-1 6.8, hgDAF-12 ag inactive, hcDAF12 agonist inactive, DAX1 inh-2 inactive, DAX1 conf 4.5 and SF1 mutant ctr inactive.
Screening CC(C)C[C@H]1COc2c(Cl)cccc2S(=O)(=O)N1 returned SMARCA2 act inactive, ssDAF-12 act inactive, DAX1 inh-1 inactive, hgDAF-12 ag inactive and hcDAF12 agonist inactive.
`Cc1ccc(C)c(S(=O)(=O)Nc2cc(SCC(=O)O)c(O)c3ccccc23)c1` gave DAX1 inh-2 inactive.
For Cc1ccc(C(=O)COc2ncnc3cc(Cl)ccc23)cc1 the results were SMARCA2 act inactive, ssDAF-12 act inactive, DAX1 inh-1 inactive, hgDAF-12 ag inactive and hcDAF12 agonist inactive.
For CCCCNc1ccc2c(c1)C1CC2CCN1C(=O)OCc1ccccc1 (stereo not drawn) the results were SMARCA2 act inactive, ssDAF-12 act inactive, DAX1 inh-1 7.0, hgDAF-12 ag inactive, hcDAF12 agonist inactive, DAX1 inh-2 inactive, DAX1 conf 8.3 and SF1 mutant ctr inactive.
COc1cccc(N=CNc2cccc(OC)c2)c1 was read as SMARCA2 act inactive, ssDAF-12 act inactive, DAX1 inh-1 4.7, hgDAF-12 ag inactive, hcDAF12 agonist inactive, DAX1 inh-2 inactive, DAX1 conf 5.4 and SF1 mutant ctr 3.4.
COc1ccccc1NC(=O)Nc1ccc2c(c1)CCC2 was read as SMARCA2 act inactive, ssDAF-12 act inactive, DAX1 inh-1 8.1, hgDAF-12 ag inactive, hcDAF12 agonist inactive, DAX1 inh-2 inactive, DAX1 conf 6.3 and SF1 mutant ctr 4.9.
For O=C(N1CCC(Cc2ccccc2)CC1)n1ncc(C(O)(c2ccccc2)c2ccccc2)n1 the results were ssDAF-12 act inactive, hgDAF-12 ag inactive and hcDAF12 agonist inactive.
For O=C(Nc1ccc(S(=O)(=O)N2CCCCCC2)cc1)c1[nH]ncc1[N+](=O)[O-] the results were SMARCA2 act inactive, ssDAF-12 act inactive, DAX1 inh-1 7.0, hgDAF-12 ag inactive, hcDAF12 agonist inactive, DAX1 inh-2 inactive, DAX1 conf inactive and SF1 mutant ctr inactive.
For CC(=O)Nc1nc2cc3c(cc2s1)OCCO3 the results were SMARCA2 act inactive, ssDAF-12 act 1.3, DAX1 inh-1 5.8, hgDAF-12 ag 11, hcDAF12 agonist inactive, DAX1 inh-2 inactive, DAX1 conf 12 and SF1 mutant ctr 6.0.
For NS(=O)(=O)c1ccc(NC(=O)c2ccc(Cl)c(S(=O)(=O)NCc3ccco3)c2)cc1 the results were SMARCA2 act inactive, ssDAF-12 act inactive, DAX1 inh-1 inactive, hgDAF-12 ag inactive, hcDAF12 agonist inactive and DAX1 inh-2 inactive.
Screening CCN1CCN(c2ccc(NC(=O)c3ccco3)cc2Cl)CC1 returned SMARCA2 act inactive, ssDAF-12 act inactive, DAX1 inh-1 inactive, hgDAF-12 ag inactive, hcDAF12 agonist inactive and DAX1 inh-2 inactive.
Screening O=C(COC(=O)c1cc2ccccc2oc1=O)Nc1cccc(S(=O)(=O)N2CCCCCC2)c1 returned SMARCA2 act inactive, ssDAF-12 act inactive, DAX1 inh-1 inactive, hgDAF-12 ag inactive, hcDAF12 agonist inactive and DAX1 inh-2 inactive.
Screening Cc1cccc(Cn2cc(COC(=O)N3CCOCC3)nn2)c1 returned SMARCA2 act inactive, ssDAF-12 act inactive, DAX1 inh-1 inactive, hgDAF-12 ag inactive and hcDAF12 agonist inactive.
O=C(COC(=O)c1ccc(Sc2ncn[nH]2)c([N+](=O)[O-])c1)Nc1cccc(Cl)c1F was read as SMARCA2 act inactive, ssDAF-12 act inactive, DAX1 inh-1 inactive, hgDAF-12 ag inactive and hcDAF12 agonist inactive.
COc1ccc(OCc2nnc(SCC(=O)NCC3CCCO3)n2N)cc1 (stereo not drawn) was read as SMARCA2 act inactive, ssDAF-12 act inactive, DAX1 inh-1 inactive, hgDAF-12 ag inactive, hcDAF12 agonist inactive and DAX1 inh-2 inactive.
